JMJD2A Tudor: blocks the human JMJD2A Tudor domain; O75164; AlphaScreen JMJD2A-Tudor / H3K4me3 peptide binding; Potency, µM (series often up to 114 µM), inactives show at the highest dose activity change, negative = inhibition, hits mostly inhibitors; actives 4.4% (n = 390,000); further: on the % scale 0 is the no-effect control and ±100 the full control effect; nearly all actives have a fitted effect of over 50% in size
BAZ2B block: BAZ2B (human) inhibition. Q9UIF8. AlphaScreen BAZ2B-H3K14Ac peptide displacement. Potency, µM (doses to about 114 µM), for inactives: top-dose activity change, negative = inhibition, usual class: inhibitors. actives 4.4% (n = 360,000). AID 504333; further: on the % scale 0 is the no-effect control and ±100 the full control effect; nearly all actives have a fitted effect of over 60% in size
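AlphaScreen luminescence quantifies BAZ2B engagement of H3K14Ac peptide; the protein and biotinylated peptide are both at 50 nM final, buffer PBS pH 7.4 with 0.01% Tween-20, all steps at room temperature.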
G9a inh: inhibitors of human histone lysine methyltransferase G9a. Q96KQ7. G9a H3K9 monomethylation, AlphaScreen, 2 h. Potency, µM (doses to about 102 µM), without a hit: at the highest dose activity, negative = inhibition, usual class: inhibitors. actives 8.8% (n = 350,000). AID 504332; further: on the % scale 0 is the no-effect control and ±100 the full control effect; nearly all actives have a fitted effect of over 75% in size
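Readings reflect AlphaScreen signal from monomethyl-H3K9 antibody detection. HMT at 20 nM; substrate b-H3K9 500 nM; cofactor SAM 20 uM; 2 h RT reaction; compounds tested as titrations in qHTS with 15 min preincubation.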
Sfp inh: blocks B. subtilis Sfp PPTase activity; Biochemical Sfp PPTase activity, qHTS; Potency, µM, for the others: largest response in the series, negative = inhibition, actives largely listed as inhibitors; actives 3.5% (n = 310,000);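 further: the enzyme is Sfp with the accession as filed and its product quenches rhodamine fluorescence; 0% = enzyme reaction without inhibitor and -100% = no enzyme wells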
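Fluorescence-quenching assay with 15 nM Sfp, 5 uM rhodamine-CoA and 12.5 uM BHQ-2-labelled ybbR peptide in pH 7.6 Hepes/MgCl2 buffer. Enzyme was pre-incubated with compound for 15 min at room temperature. Rate was taken from the 30-min fluorescence change (525/598 nm).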
HP1b chromo inh: blocks HP1-beta chromodomain binding to methylated histone tails | P83916 | AlphaScreen HP1-beta / biotin-H3K9me3 peptide binding | Potency, µM (series often up to 114 µM), without a hit: top-dose activity change, negative = inhibition, usual class: inhibitors | actives 0.56% (n = 390,000) | AID 540317; further: nearly all actives have a fitted effect of over 70% in size
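Compound inhibition of the preformed complex between 50 nM HP1-beta and 50 nM biotinylated H3K9me3 peptide was read by AlphaScreen. Buffer was PBS pH 7.4 with 0.01% Tween-20. Incubations ran 30 min at room temperature, with 10 ug/mL donor/acceptor beads.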
* = called active by the depositor; ? = inconclusive; . = no result given; ! = a repeat was not active; [ ] = remark or other dose. Sampled rows, rich in hits. Any-hit rate of the full collection: about 12%. The call rests on the fitted dose curve; in most records, active means well fitted curve in the direction sought with a large enough effect; inconclusive means small, poorly fitted or top-dose-only effect, or another doubt; inactive means no such curve, though single readings can be large; an effect the other way counts as inactive or inconclusive. Potency means the concentration at half of the fitted maximal effect.

SMILES | JMJD2A Tudor | BAZ2B block | G9a inh | Sfp inh | HP1b chromo inh
O=C(CN1CCCCC1)c1cccc(Br)c1 | -4.8% | -4.3% | 8.91µM* | -2.5% | 44.6%
O=c1[nH]c(=O)n(-c2ccc(F)cc2)c(O)c1/C=C1\C=Nc2ccccc21 | -13.7% | -2.2% | -2.9% | -1.0% | 19.0%
OCC(CBr)(CBr)CBr | -17.2% | -0.4% | 2.2%[0.501 µM] | . | 27.5%
Cc1c(N=Cc2c(O)n(Cc3ccccc3)c(=O)[nH]c2=O)c(=O)n(-c2ccccc2)n1C | 3.4% | -5.7% | -10.3% | 8.3% | 19.6%
CC(C)(C)NCc1cccn1-c1sc2c(c1C#N)CCCC2 | 28.2µM* | 56.2µM* | ? | 15.7% | ?
CC(C)c1ccc(N2C(=O)CC(=O)NC2=O)cc1 | -16.4% | 1.4% | -28.9% | 7.4% | 23.0%
Cc1cc(CN(C)C)c(OC(=O)N(C)C)cc1C | 3.0% | 5.4% | ? | 14.6% | 31.5%
Cc1cc(OC(=O)N2CCCCC2)c(C(C)C)cc1[N+](C)(C)C | . | . | -42.2%[2.33 µM] | 3.0% | .
O=C(CSc1ccc(-c2ccco2)nn1)Nc1ccccc1 | -25.3% | -15.1% | 20µM* | 31.6µM* | 2.4%
N[C@H](CCP(=O)(O)O)C(=O)O | . | . | . | -25.3% | .
CCOc1ccc(CN(CCc2ccc3c(c2)OCO3)Cc2ccc(OC)c(Br)c2)cc1 | 7.08µM* | ? | ? | . | ?
Cc1ccc(C)c(NC(=O)c2cc[n+](C)cc2)c1 | -26.9% | -24.5% | 31.6µM* | 1.6% | 31.7%
CC(C)C[C@H](NC(=O)C1CC(=O)N(c2ccc3c(c2)OCO3)C1)C(=O)NCc1ccco1 (some centres undefined) | 27.6% | -28.2% | ? | -0.9% | 41.6%
CCCC(C)C1(CC)C(=O)N=C(S)NC1=O (centres undefined) | . | . | . | 19.0% | .
Cc1c(N=Nc2c(O)n(Cc3ccccc3)c(=O)[nH]c2=O)c(=O)n(-c2ccccc2)n1C | 20µM* | 10µM* | ? | 7.2% | 39.3%
CCc1ccccc1N1C(=O)NC(=O)/C(=C\c2cc(C)n(C)c2C)C1=O | -15.4% | -4.4% | 9.1%[59 µM] | 3.3% | ?
COC1C(OC(=O)c2ccc(C)[nH]2)C(O)C(Oc2ccc3c(O)c(NC(=O)c4ccc(O)c(CC=C(C)C)c4)c(=O)oc3c2Cl)OC1(C)C (centres undefined) | 50.1µM* | ? | . | 9.2% | ?
Cc1ccc(N2C(=O)NC(=O)C3(Cc4ccccc4N4CCN(c5ccccc5)CC43)C2=O)cc1 (centres undefined) | -33.3% | -32.4% | 7.08µM* | -12.2% | 14.0%
CS(=O)(=O)N1CCC2(CC1)CN(Cc1ccncc1)C2 | . | . | 4.1%[12.7 µM] | -1.6% | .
C[C@]12CC[C@H]3[C@@H](CC=C4C[C@@H](O)CC[C@@]43C)[C@@H]1CC[C@@H]2O | . | . | -36.7%[12.7 µM] | -2.2% | .
CCOc1ccc(CN(CCc2ccc3c(c2)OCO3)Cc2cccc(Br)c2)cc1 | 5.01µM* | ? | ? | . | ?
C#CCOc1ccc2c(c1)c(C(C)=O)c(C)n2Cc1ccccc1 | 5.4% | 5.8% | 10.8%[59 µM] | 2.4% | 53.2%
COc1ccc(OC)c(N2C(=O)NC(=O)/C(=C\c3ccc([N+](=O)[O-])s3)C2=O)c1 | 28.2µM* | 28.2µM* | 8.91µM* | 22.4µM* | 25.1µM*
CN1C(=O)NC(=O)/C(=C\c2ccc([N+](=O)[O-])o2)C1=O | 15.8µM* | 35.5µM* | 12.6µM* | 39.8µM* | 25.1µM*
CCN1C[C@]2(COC(=O)c3ccccc3N3C(=O)C[C@H](C)C3=O)CC[C@H](OC)[C@@]34[C@@H]5C[C@H]6[C@H](OC)[C@H]5[C@](O)(C[C@@H]6OC)[C@@](O)([C@@H](OC)[C@@H]23)[C@@H]14 | . | . | . | -6.2% | .
Cn1c(=O)c2c(nc(N/N=C/c3c(O)n(-c4ccccc4)c(=S)[nH]c3=O)n2C)n(C)c1=O | ? | -10.5% | -6.4%[59 µM] | 79.4µM* | -2.3%
CN1C(=O)C(Cc2c[nH]c3ccccc23)C(=O)N(C)C1=O | . | -4.5% | 12.6µM* | 39.8µM* | .
